Compounds with a hit are over-represented: about 31% of the library has one in this group of screens.
CYP2C9 inhib: blocks human cytochrome P450 2C9; inhibition, % at 5 µM; actives 20% (n = 96,000); P11712; CYP2C9 Supersomes, luciferin-H conversion, luminescence;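 active = blocking of liver enzyme CYP2C9 beyond about 50% at 5 µM, limit read from the data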
Target sequence (P11712 whole entry, looked up): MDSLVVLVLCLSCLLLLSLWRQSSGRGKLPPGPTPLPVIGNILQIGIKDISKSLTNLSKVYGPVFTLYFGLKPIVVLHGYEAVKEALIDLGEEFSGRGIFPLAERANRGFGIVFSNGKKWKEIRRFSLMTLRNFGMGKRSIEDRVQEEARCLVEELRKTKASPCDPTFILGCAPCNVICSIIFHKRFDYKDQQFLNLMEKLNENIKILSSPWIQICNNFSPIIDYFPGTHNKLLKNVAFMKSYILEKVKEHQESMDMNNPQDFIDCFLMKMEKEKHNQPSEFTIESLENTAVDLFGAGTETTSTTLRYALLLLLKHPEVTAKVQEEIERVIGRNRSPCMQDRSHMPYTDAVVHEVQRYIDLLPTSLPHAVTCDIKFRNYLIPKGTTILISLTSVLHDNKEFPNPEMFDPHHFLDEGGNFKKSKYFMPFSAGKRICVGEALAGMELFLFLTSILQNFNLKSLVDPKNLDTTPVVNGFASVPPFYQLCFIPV
CYP2C9 activ: increases human cytochrome P450 2C9 activity | recombinant CYP2C9, luciferin-H conversion, luminescence; active compounds read high; factor 1 = untreated enzyme, 0 = blocked | activation factor at 5 µM | actives 1.4% (n = 96,000) | AID 1024;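 active = activation factor of 2 or more for CYP2C9 at a 5 µM dose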
CYP2C19 inh: human CYP2C19 inhibition; CYP2C19 Supersomes, luciferin-H EGE luminescence, 30 min; inhibition, % at 5 µM; actives 21% (n = 96,000);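 active = CYP2C19 inhibition above a set limit at 5 µM in the primary screen, cut at about 50% in these data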
CYP2C19 activ: increases human CYP2C19 enzyme activity | recombinant CYP2C19, luciferin-H EGE luminescence; active compounds read high; 0 = fully inhibited enzyme, 1 = untreated enzyme | activation factor at 5 µM | 96,000 tested, under 10 active | AID 1025;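 active = activation factor of at least 2 at 5 µM in the primary screen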
Each line names hits and unclear results; the compound was inactive in the other large screens.

Cc1cccc(NCc2ccccc2O)c1	CYP2C9 inhib 51, CYP2C19 inh 92
CC(C)NS(=O)(=O)c1ccc(NC(=O)C2CC3C=CC2C3)cc1 (stereo not drawn)	none
CC(C)(Oc1ccc(Cl)cc1)C(=O)Nc1ccc2oc(-c3ccncc3)nc2c1	none
CC1(C)CC(=O)C2=C(C1)N(Cc1ccco1)C(=O)C2(NC(=O)c1ccc(Cl)cc1Cl)C(F)(F)F (stereo not drawn)	CYP2C19 inh 83
COc1ccc(S(=O)(=O)NCc2ccccc2Cl)cc1OC	CYP2C9 activ 2.3, CYP2C19 inh 95.1
O=C(CN1c2ccccc2Sc2ccccc21)NNC(=S)Nc1ccc(Cl)cc1Cl	CYP2C9 inhib 80.0
COC(=O)CC1Oc2ccccc2N(Cc2ccccc2)C1=O (stereo not drawn)	CYP2C9 inhib 54.7, CYP2C19 inh 89.5
O=C(O)c1ccc(Br)c(S(=O)(=O)N2CCCC2)c1	none
Clc1ccc2[nH]c3c(N4CCC5(CC4)OCCO5)ncnc3c2c1	CYP2C9 inhib 73, CYP2C19 inh 76
COCCNC(=O)CN(C(=O)Cn1nnc2ccccc21)c1ccc(F)c(Cl)c1	CYP2C19 inh 56.2
CCn1c(SCC(=O)Nc2oc(-c3ccccc3)c(-c3ccccc3)c2C#N)nnc1-c1ccncc1	CYP2C9 inhib 78.2, CYP2C19 inh 57.7
O=S(=O)(NCc1ccccn1)c1ccc2c(c1)OCCO2	CYP2C19 inh 83
O=C(O)CSc1nnc(CNc2ccc(Cl)cc2)n1Cc1ccccc1	none
CCC(Sc1ncnc2sc(C)c(C)c12)C(=O)OC (stereo not drawn)	CYP2C9 inhib 93.0, CYP2C19 inh 64.7
CC1(C)CC(=O)C2=C(C1)Oc1ncn(CCCO)c(=N)c1C2c1ccccc1 (stereo not drawn)	none
O=C(O)c1ccc2c(c1)OCCO2	none
CC(C)(C)OC(=O)N1CC=C2C(C#N)=C(N)C(C#N)(C#N)[C@H](c3cccnc3)[C@H]2C1	none
c1ccc(-c2ccnc3nc(N4CCN(c5ccccc5)CC4)nn23)cc1	none
CCn1c(CNc2ccc(Cl)cc2)nnc1SCc1ccccc1	CYP2C9 inhib 76.8, CYP2C19 inh 65.5
O=C(Nc1ccncc1)C1c2ccccc2Oc2ccccc21	CYP2C9 inhib 98, CYP2C19 inh 97
CC(C(=O)Nc1ccccc1Sc1ccccc1)N(c1ccccc1)S(C)(=O)=O (stereo not drawn)	CYP2C9 inhib 54.5
COC(=O)c1ccccc1NC(=S)NC(NC(=O)c1ccccc1[N+](=O)[O-])C(Cl)(Cl)Cl (stereo not drawn)	CYP2C9 inhib 97, CYP2C19 inh 94
Cn1c(CNc2ccc(Cl)cc2)nnc1SCc1ccccc1	CYP2C9 inhib 57.4
Cc1onc(-c2ccccc2)c1C(=O)Nc1sc2c(c1C#N)CCC2	CYP2C9 inhib 68
Fc1cccc(CSc2ncnc3c2oc2ccccc23)c1	none
CCSc1ccccc1C(=O)N1CCN(Cc2ccc3c(c2)OCO3)CC1	none
COc1ccc(-n2c(C)c(C(C)=O)c(C(C)=O)c2C)cc1	none
COc1ccc(Cc2nn3c(-c4cc(OC)c(OC)c(OC)c4)nnc3s2)cc1	CYP2C9 inhib 75, CYP2C19 inh 69
CCCCS(=O)CC(CS(=O)CCCC)OC(=O)c1ccc(C)cc1 (stereo not drawn)	none
CCOC(=O)c1ccc(NC(=O)c2ccc(CO)c(C(=O)NC3CCN(C(=O)OCC)CC3)c2)cc1	none
O=C(Cn1c(-c2cncs2)nc2ccccc21)NCc1ccccc1	CYP2C19 inh 80
O=C(NC1CCCC1)c1ccc(CS(=O)(=O)c2cccc(C(F)(F)F)c2)o1	none
CC1=C(C(=O)OCc2ccccc2)C(c2ccoc2)C(C#N)=C(N)O1 (stereo not drawn)	CYP2C19 inh 77
c1ccc2cc(Sc3ncnc4c3oc3ccccc34)ccc2c1	none
CCN(CC)C(=O)c1cn(CC)c(=O)c2cc(OC)c(OC)cc12	none
CN(C)CCCNS(=O)(=O)c1ccc(Oc2ncc(C(F)(F)F)cc2Cl)cc1	none
CCOc1ccccc1NC(=O)CSc1nnc2c(CC)c(C)nc(N)n12	none
CCN(CC)C(c1ccc(C)cc1)c1nnnn1C1CCCCC1 (stereo not drawn)	CYP2C9 inhib 78, CYP2C19 inh 95
O=C(COc1ccc(Cl)cc1Cl)NC(=O)N1CCCCC1	none
O=C(NC1CC2CCCC(C1)N2C(=O)Nc1ccccc1)c1ccncc1 (stereo not drawn)	CYP2C19 inh 91.5
CC(C)CNc1nc(=S)nc(N(C)C)[nH]1	none
CC(=O)Nc1ccc(N2CCN(C(C)=O)CC2)cc1	none
Cc1ccc(N2C(=O)SC(N(CC(=O)O)c3cccc(C)c3)C2=O)cc1 (stereo not drawn)	none
COC(=O)c1cc(Br)c(=O)n(-c2ccccn2)c1	none
CCOC(=O)Cn1nnnc1C(CC)N(Cc1cccs1)Cc1cc2cc(C)ccc2[nH]c1=O (stereo not drawn)	CYP2C9 inhib 85.0, CYP2C19 inh 94.9
CN(CCCNC(=O)c1cn(C)c2ccc(S(=O)(=O)N(C)C)cc2c1=O)c1ccccc1	CYP2C9 inhib 60.1
COC(=O)c1cn(C(=O)c2ccco2)c2ccccc12	none
Cn1c(=O)c2c(nc(NC3CCCCC3)n2CC(O)COc2ccccc2)n(C)c1=O (stereo not drawn)	CYP2C9 inhib 52
CC1CCCCN1c1ncnc2ccccc12 (stereo not drawn)	none
CCN1CCN(CCCNC(=O)c2cc3sccc3n2CC)CC1	none
O=C1COc2ccc(C(=O)c3ccccc3)cc2CN1	none
O=C1c2ccccc2S(=O)(=O)N1CC1CC(c2ccccc2)=NO1 (stereo not drawn)	CYP2C9 inhib 81.4, CYP2C19 inh 81.9
CCc1nc(SCC(=O)N2CCCc3ccccc32)c2oc3ccccc3c2n1	CYP2C9 inhib 73.8
O=C(CCN1C(=O)C2C3C=CC(C3)C2C1=O)Nc1ccccn1 (stereo not drawn)	none
CCOC(=O)CN1C(=O)C(O)=C(C(C)=O)C1c1ccccc1 (stereo not drawn)	none
COc1cc(S(=O)(=O)Nc2ccccc2C)ccc1Cl	CYP2C9 activ 2, CYP2C19 inh 99.7
Cc1nnc(SC(C)C(=O)Nc2ccc(Cl)cn2)n1Cc1ccccc1 (stereo not drawn)	none
CCOc1cc(CNCCO)cc(Br)c1OCc1cccs1	none
CN1CCN(CCCNC(=O)CCCOc2cc(=O)n(C)c3ccccc23)CC1	none
Cc1cc2c(c(=O)o1)C(CC(C)C)C(C#N)=C(N)O2 (stereo not drawn)	CYP2C9 inhib 63
CCN(C(=O)Cc1cccs1)c1nnc(-c2cccnc2)s1	CYP2C9 inhib 50
CCOc1ccc(CCNC(=O)c2cccc(N3CCCC3=O)c2)cc1OCC	none
Clc1ccc(NCc2nncn2-c2ccccc2)cc1	CYP2C19 inh 98.3
COC(=O)c1ccc(/C=N/NC(=O)CC(=O)NCC(C)C)cc1	none
Cc1cc(C)nc(-n2nc(C)cc2NC(=O)CNC2CCCCC2)n1	none
O=S(=O)(N/N=C/c1ccc2c(c1)OCCO2)c1ccccc1	none
CC(Sc1nc2ccccc2[nH]1)C(=O)Nc1ccc2c(c1)OCCO2 (stereo not drawn)	CYP2C9 inhib 64
CCCCc1nnc(NC(=O)CSc2nc(=O)cc(N)n2-c2cccc(C)c2)s1	none
COc1cc(SC)ccc1C(=O)NCC1CCCO1 (stereo not drawn)	CYP2C19 inh 60
COC(=O)c1sc(S(=O)(=O)NCc2ccccc2)c(C(=O)OC)c1C	CYP2C9 inhib 60.0, CYP2C19 inh 83.4
CC(C)CC(=O)Nc1nc(=S)ss1	CYP2C9 inhib 68.6
COc1ccc(CCC(=O)NCc2ccco2)cc1	none
Cc1nn(-c2ccccc2)c(OC(=O)c2cccs2)c1S(=O)(=O)c1ccc([N+](=O)[O-])cc1	CYP2C9 inhib 99
COc1ccc(Cl)c(S(=O)(=O)N2CCCC2)c1	CYP2C9 activ 2.8, CYP2C19 inh 80

Assay outcomes (PubChem BioAssay)
